For eight compounds, Kd results are on record in publication PMC5540273 (PLoS ONE, 2017).

One assay deals with T1, BIKE.
T1 construct: gene BMP2K

In a further assay the test system is T2, BRK.
T2 construct: gene PTK6
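Also: kd values determined as follow-up on hits from a single-replicate KINOMEscan panel screen.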

Take `O=S(=O)(c1ccc(-c2ccnc3[nH]ccc23)cc1)N1CCCC1` [GSK846226]: the Kd – broadly, the free concentration of one partner at which half of the binding sites on the other are occupied at equilibrium, for simple one-to-one binding – with BIKE worked out at 7.2 µM.

`Cc1ccc(NC(=O)Nc2cccc(C(F)(F)F)c2)cc1` [GSK955403] returned a Kd in the assay with BMPR1A above 10 µM.

In turn, `O=C1NC(=O)C(N2CCc3ccccc32)=C1c1ccccc1Cl` [SB-373598] returned a Kd in the assay with BMPR2 above 10 µM.

`NC(=O)c1nnc2ccccc2c1N`: in the assay on BMX, the Kd is above 10 µM.

For `O=C(O)COc1ncnc2cc(-c3ccc4[nH]ncc4c3)sc12`, the Kd in the assay on BRK was above 10 µM.

In the case of `Cc1c(O)cccc1Nc1ccnc2ccc(C(F)(F)F)cc12.Cl` [GW466413], the Kd in the assay with BRK stood at 0.19 µM.

Regarding `Cl.Oc1ccc(-c2nc(-c3ccccc3)[nH]c2-c2ccncc2)cc1` [SB-428218], the affinity in the assay with BUB1, expressed as Kd, was 0.56 µM.

The compound `CN(C)CCN(C)C(=O)c1cc(-c2ccncc2)c(-c2ccc(Cl)c(O)c2)o1.Cl.Cl` [SB-710397] yielded a Kd in the assay with BUB1 of 0.39 µM.
